From the supplement of paper PMC8728848
This excerpt belongs to a sample that is enriched for the strongest signals.

Columns and labels:
Test in all cases: glycan array binding signal (z-score within array); higher = stronger binding
Conditions in all cases: glycan notation: IUPAC condensed, linker removed
[1] = target: Gal(b1-4)GlcNAc(b1-3)[Fuc(a1-3)GlcNAc(b1-6)]Gal(b1-4)Glc
How it was run: (§1)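 Glycan array binding is given as a within-array Z-score, which can be read as non-binding when negative. The arrays, 3228 of them, came from the Consortium for Functional Glycomics database and were retained only where the protein sequence was available. Z-scores were averaged across arrays of the same protein sequence at different concentrations or buffers and across linkers.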

[2] = target: Gal(b1-4)GlcNAc(b1-6)Gal(b1-4)GlcNAc
How it was run: as §1

Gal3S6S(b1-4)GlcNAc = target: Gal3S6S(b1-4)GlcNAc
How it was run: as §1

Gal6S(b1-3)GlcNAc6S = target: Gal6S(b1-3)GlcNAc6S
How it was run: as §1

Gal6S(b1-4)Glc6S = target: Gal6S(b1-4)Glc6S
How it was run: as §1

Gal6S(b1-4)GlcNAc6S = target: Gal6S(b1-4)GlcNAc6S
How it was run: as §1

GalNAc(b1-3)Gal = target: GalNAc(b1-3)Gal
How it was run: as §1

GlcA(b1-6)Gal = target: GlcA(b1-6)Gal
How it was run: as §1

[3] = target: GlcNAc(a1-4)Gal(b1-3)GlcNAc
How it was run: as §1

[4] = target: GlcNAc(a1-4)Gal(b1-4)GlcNAc
How it was run: as §1

[5] = target: GlcNAc(a1-4)Gal(b1-4)GlcNAc(b1-3)Gal(b1-4)[Fuc(a1-3)]GlcNAc(b1-3)Gal(b1-4)[Fuc(a1-3)]GlcNAc
How it was run: as §1

[6] = target: GlcNAc(b1-2)[GlcNAc(b1-6)]Man(a1-6)[GlcNAc(b1-2)Man(a1-3)]Man(b1-4)GlcNAc(b1-4)GlcNAc
How it was run: as §1

GlcNAc(b1-3)Fuc = target: GlcNAc(b1-3)Fuc
How it was run: as §1

[7] = target: GlcNAc(b1-3)Gal(b1-4)GlcNAc(b1-3)GalNAc
How it was run: as §1

[8] = target: GlcNAc(b1-4)GlcNAc(b1-4)GlcNAc(b1-4)GlcNAc(b1-4)GlcNAc
How it was run: as §1

[9] = target: Neu5Ac(a2-3)Gal(b1-4)GlcNAc(b1-6)[Neu5Ac(a2-3)Gal(b1-3)]GalNAc
How it was run: as §1

[10] = target: Neu5Ac(a2-3)Gal(b1-4)GlcNAc6S
How it was run: as §1

[11] = target: Neu5Ac(a2-3)[GalNAc(b1-4)]Gal(b1-4)GlcNAc
How it was run: as §1

[12] = target: Neu5Ac(a2-6)Gal(b1-4)GlcNAc(b1-2)Man
How it was run: as §1

[13] = target: Neu5Ac(a2-6)Gal(b1-4)GlcNAc(b1-3)Gal(b1-3)GlcNAc
How it was run: as §1

[14] = target: Neu5Ac(a2-6)Gal(b1-4)GlcNAc(b1-3)Gal(b1-4)GlcNAc(b1-3)Gal(b1-4)GlcNAc(b1-2)Man(a1-3)[Neu5Ac(a2-6)Gal(b1-4)GlcNAc(b1-3)Gal(b1-4)GlcNAc(b1-3)Gal(b1-4)GlcNAc(b1-2)Man(a1-6)]GalNAc
How it was run: as §1

[15] = target: Neu5Ac(a2-6)GalNAc(b1-4)GlcNAc6S
How it was run: as §1

[16] = target: Neu5Ac(a2-8)Neu5Ac(a2-8)Neu5Ac(a2-3)Gal(b1-4)Glc
How it was run: as §1

B1: Epa3to1 (Candida glabrata) (protein)
chain: MGSSHHHHHHSSGLVPRGSHMKRELSSQNPFGYPIGCSPQDVAIIPGLTMELYSYPIVSGTPPNCYDASYVDPEYPRTGYLKRKMVGKSTGVTGNLNYKYSVEKACMVKYGNLPAGYNYNEPLTVSNFTMILYGYFKAQTTGLHTFFVNADDLLYINFGAGNAFDCCKREDSKTKLGEYVAYDIWHVDSSKNKVSLFLEKDLYYPIRMFFNNREYDSSLDLSFSVNGATDQISDFSGYLYSVPDQPDTCPAHIGYDTTCR
glycan array binding signal (z-score) [1]: 2.39 | glycan array binding signal (z-score) [2]: 0.054 | glycan array binding signal (z-score) (Gal3S6S(b1-4)GlcNAc): 0.487 | glycan array binding signal (z-score) (Gal6S(b1-3)GlcNAc6S): 4.12 | glycan array binding signal (z-score) (Gal6S(b1-4)Glc6S): 6.81 | glycan array binding signal (z-score) (Gal6S(b1-4)GlcNAc6S): 9.56 | glycan array binding signal (z-score) (GalNAc(b1-3)Gal): 0.105 | glycan array binding signal (z-score) (GlcA(b1-6)Gal): 0.35 | glycan array binding signal (z-score) [3]: -0.807 | glycan array binding signal (z-score) [4]: -0.345 | glycan array binding signal (z-score) [5]: -0.037 | glycan array binding signal (z-score) [6]: -0.435 | glycan array binding signal (z-score) (GlcNAc(b1-3)Fuc): -0.291 | glycan array binding signal (z-score) [7]: 0.229 | glycan array binding signal (z-score) [8]: 4.95 | glycan array binding signal (z-score) [9]: -0.382 | glycan array binding signal (z-score) [10]: -0.83 | glycan array binding signal (z-score) [11]: -0.706 | glycan array binding signal (z-score) [12]: -0.272 | glycan array binding signal (z-score) [13]: 4.57 | glycan array binding signal (z-score) [14]: 0.07 | glycan array binding signal (z-score) [15]: -0.365 | glycan array binding signal (z-score) [16]: 0.154
